# BAZ2B inh: qHTS Assay for Inhibitors of BAZ2B; Potency, µM (highest dose often 114 µM), inactives show at the highest dose activity change, negative = inhibition, most hits filed as inhibitors; AlphaScreen BAZ2B-H3K14Ac peptide displacement; hit rate 4.4% among 360,000; also: % is scaled to controls: 0 for no effect and ±100 for the full control effect; nearly all actives have a fitted effect of over 60% in size
#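 AlphaScreen displacement: compounds (up to 110uM) incubated 30 min at room temperature with a preformed 50 nM BAZ2B/50 nM biotinylated H3K14Ac peptide complex in PBS pH 7.4 with Tween-20. Donor and acceptor beads at 10 ug/mL final added, 20 min light-protected before reading.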
# Sfp inh: qHTS Assay for Inhibitors of Bacillus subtilis Sfp phosphopantetheinyl transferase (PPTase); AID 1490, 2009; hit rate 3.5% among 310,000; Biochemical Sfp PPTase activity, qHTS; 4'-phosphopantetheinyl transferase ffp (Bacillus subtilis), Q9F4F7; Potency, µM, without a hit: largest response in the series, negative = inhibition, usual class: inhibitors;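 also: the enzyme is Sfp with the accession as filed and its product quenches rhodamine fluorescence; 0% = enzyme reaction without inhibitor and -100% = no enzyme wells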
#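 Compounds were incubated with enzyme (final 15 nM) for 15 min at room temperature before substrate addition started the reaction. Fluorescence at 525 nm excitation, 598 nm emission was recorded immediately and after 30 minutes.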
# HP1b binding inh: HTS for Inhibitors of HP1-beta Chromodomain Interactions with Methylated Histone Tails. AID 540317, 2011. Potency, µM (doses to about 114 µM), for inactives: at the highest dose activity change, negative = inhibition, most hits filed as inhibitors. AlphaScreen HP1-beta / biotin-H3K9me3 peptide binding. hit rate 0.56% among 390,000. Chromobox protein homolog 1 (Homo sapiens), P83916; also: nearly all actives have a fitted effect of over 70% in size
#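 Compound inhibition of the preformed complex between 50 nM HP1-beta and 50 nM biotinylated H3K9me3 peptide was read by AlphaScreen. Buffer was PBS pH 7.4 with 0.01% Tween-20. Incubations ran 30 min at room temperature, with 10 ug/mL donor/acceptor beads.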
# L3MBTL1 block: qHTS Assay for the Inhibitors of L3MBTL1; Lethal(3)malignant brain tumor-like protein 1 (Homo sapiens), Q9Y468; hit rate 0.66% among 230,000; Potency, µM (series often up to 57.1 µM), inactives show at the highest dose activity, negative = inhibition, hits mostly inhibitors; AID 485360, 2010; AlphaScreen L3MBTL1–H3K9me1 peptide binding; also: % is scaled to controls: 0 for no effect and ±100 for the full control effect; nearly all actives have a fitted effect of over 60% in size
# Target sequence (Q9Y468 whole entry, looked up): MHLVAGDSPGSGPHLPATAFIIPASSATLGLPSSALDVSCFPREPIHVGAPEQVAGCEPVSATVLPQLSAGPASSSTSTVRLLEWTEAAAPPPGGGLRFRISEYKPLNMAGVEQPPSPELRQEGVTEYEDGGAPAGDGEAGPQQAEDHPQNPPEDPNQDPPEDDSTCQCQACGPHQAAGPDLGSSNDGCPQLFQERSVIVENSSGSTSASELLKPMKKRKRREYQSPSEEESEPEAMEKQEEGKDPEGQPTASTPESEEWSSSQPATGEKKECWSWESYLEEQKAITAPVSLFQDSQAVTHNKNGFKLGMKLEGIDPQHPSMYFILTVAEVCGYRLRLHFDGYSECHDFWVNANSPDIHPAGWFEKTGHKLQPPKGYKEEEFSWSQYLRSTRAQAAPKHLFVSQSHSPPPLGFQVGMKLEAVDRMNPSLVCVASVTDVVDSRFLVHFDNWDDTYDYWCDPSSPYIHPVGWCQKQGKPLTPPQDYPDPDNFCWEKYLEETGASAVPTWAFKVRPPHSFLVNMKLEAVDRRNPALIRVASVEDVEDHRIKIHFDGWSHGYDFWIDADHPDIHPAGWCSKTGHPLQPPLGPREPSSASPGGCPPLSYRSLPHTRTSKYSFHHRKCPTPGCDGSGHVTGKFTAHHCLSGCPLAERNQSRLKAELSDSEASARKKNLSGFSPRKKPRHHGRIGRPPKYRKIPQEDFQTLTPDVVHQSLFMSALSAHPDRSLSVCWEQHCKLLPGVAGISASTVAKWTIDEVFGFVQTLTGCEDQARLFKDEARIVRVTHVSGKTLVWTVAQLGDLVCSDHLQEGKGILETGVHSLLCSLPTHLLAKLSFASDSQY
#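 L3MBTL1 (50 nM) pre-complexed 30 min with biotinylated H3(1-15)K9me1 peptide (75 nM), then compounds added for 30 min at room temperature; AlphaScreen streptavidin donor/nickel chelate acceptor beads (10 ug/mL final) read after 30 min dark incubation.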
# G9a block: qHTS Assay for Inhibitors of Histone Lysine Methyltransferase G9a | G9a H3K9 monomethylation, AlphaScreen, 2 h | Potency, µM (titrated, usually from 102 µM), for the others: at the highest dose activity, negative = inhibition, hits mostly inhibitors | hit rate 8.8% among 350,000 | AID 504332, 2011; also: % is scaled to controls: 0 for no effect and ±100 for the full control effect; nearly all actives have a fitted effect of over 75% in size
#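 Readings reflect AlphaScreen signal from monomethyl-H3K9 antibody detection. HMT at 20 nM; substrate b-H3K9 500 nM; cofactor SAM 20 uM; 2 h RT reaction; compounds tested as titrations in qHTS with 15 min preincubation.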
# JMJD2A Tudor inh: qHTS Assay for Inhibitors of JMJD2A-Tudor Domain | AlphaScreen JMJD2A-Tudor / H3K4me3 peptide binding | AID 504339, 2011 | Lysine-specific demethylase 4A (Homo sapiens), O75164 | hit rate 4.4% among 390,000 | Potency, µM (titrated, usually from 114 µM), for inactives: at the highest dose activity change, negative = inhibition, most hits filed as inhibitors; also: % is scaled to controls: 0 for no effect and ±100 for the full control effect; nearly all actives have a fitted effect of over 50% in size
# * hit, by the source's call; ? = inconclusive; / = not tested or not shown; [ ] = remark or other dose. Rows were chosen to be rich in hits. Some 12% of all compounds tested hit in one or more screens of this group. Calls follow the shape of the dose curve; as a rule, active = well fitted curve in the direction sought with a large enough effect; inconclusive = small, poorly fitted or top-dose-only effect, or another doubt; inactive = no such curve, though single readings can be large; an effect the other way counts as inactive or inconclusive. Potency is read from the fitted curve at half-maximal effect.
SMILES,BAZ2B inh,Sfp inh,HP1b binding inh,L3MBTL1 block,G9a block,JMJD2A Tudor inh
CC(=O)c1cccc(NC(=O)CCc2nc3cccnc3n2Cc2cccs2)c1,-19.0%,/,15.0%,/,-2.9%[59 µM],-30.1%
COc1cccc(-n2c(=O)c3c4c(sc3n(Cc3ccccc3C#N)c2=O)CCCC4)c1,1.3%,/,37.9%,/,-0.6%[59 µM],3.1%
Nc1nonc1NN=C1CCCCC1,-4.4%,79.4µM*,6.8%,3.5%,1.1%,-19.8%
CCc1nc2ccccc2n1CCCCOc1ccc(Cl)cc1,53.0%,/,69.3%,/,-30.6%[59 µM],47.0%
CC(C)CCNC(=O)CN1C(=O)CCn2nc(-c3cn(C)c4ccccc34)cc21,-18.0%,/,16.3%[57 µM],/,-17.2%[59 µM],-29.4%
CC(C)C[C@@H](CC(=O)N[C@H](CC(=O)N[C@@H]1CCCC[C@H]1C(=O)N[C@H](CC(=O)N[C@@H](CCC(=O)O)CC(=O)O)CC(C)C)C(C)C)NC(=O)[C@@H]1CCCC[C@H]1N,/,-15.5%,/,/,/,/
Cc1ccc2nc(C)cc(N/N=C/c3ccccc3O)c2c1,-33.6%,6.0%,8.4%,-8.7%,16.2%,-34.7%
CSc1ccc(NC(=O)Nc2ccc(C(=O)NCC(=O)O)cc2)cc1,50.1µM*,-13.2%,-16.1%,-13.3%,35.5µM*,56.2µM*
CCOC(=O)C1=C(C)N(CCCCCC(=O)O)C(=O)NC1c1ccccc1Cl (centres undefined),?,?,34.2%,-13.8%,56.2µM*,-17.9%
CC(C)NCC#CCOc1ccc(Cl)cc1,?,-25.2%,23.5%,-5.1%,7.94µM*,44.7µM*
Cc1ccc(-c2c(C)cc3oc(=O)cc(-c4ccccc4)c3c2C)cc1,/,-15.4%,22.3%,-4.6%,35.8%,-16.4%
O=c1cc(-c2ccc(Cl)cc2)oc(=O)[nH]1,-2.6%,14.0%,31.7%,-2.0%,33.4%[59 µM],-13.3%
CCn1c(CNS(=O)(=O)c2ccc(Br)cc2)n[nH]c1=S,-10.9%,16.3%,44.9%,/,35.5µM*,22.4µM*
Cc1ccc2oc(=O)c(/C=C(\O)c3cccs3)nc2c1,-24.2%,-9.4%,22.2%,-9.8%,?,-2.1%
CN(Cc1ccco1)c1ncncc1-c1cccc(NS(C)(=O)=O)c1,/,-11.4%,/,/,-2.3%[0.501 µM],/
COc1cc(C(=S)N2CCCC2)cc(OC)c1OS(=O)(=O)c1ccc(NC(C)=O)cc1,-27.9%,35.5µM*,?,2.7%,31.6µM*,?
COc1ccc(C(=O)NC(=S)Nc2ccc(Cl)c(C(=O)O)c2)cc1,-1.4%,-14.9%,?,/,50.1µM*,-5.6%
Cc1ccc(NCC(=O)N=Nc2c(O)n(C)c3ccccc23)cc1,17.8µM*,?,4.0%,22.9%,/,-24.8%
COc1ccc(C2CC(c3ccc4ccccc4c3)=NN2C(=O)CNC2CCCCC2)cc1 (centres undefined),56.2µM*,-63.6%,?,-27.4%,10µM*,22.4µM*
COc1ccc(C(=O)NCCn2cc(SCC(=O)Nc3ccccc3)c3ccccc32)cc1OC,-28.7%,/,-0.4%,/,-3.9%[59 µM],-26.5%
Cc1ccccc1Nc1nc(-c2sc(NC(=O)c3ccc([N+](=O)[O-])cc3)nc2C)cs1,44.7µM*,-10.5%,/,-17.9%,25.1µM*,/
O=C1OC(NC(=O)c2ccccc2)C(n2cc(CO)nn2)=C1Cl (centres undefined),?,3.98µM*,?,/,?,89.1µM*
Cc1onc(-c2c(F)cccc2Cl)c1C(=O)Nc1cccc(S(=O)(=O)NCc2ccco2)c1,/,-0.3%,-18.3%,/,56.2µM*,-32.9%
COc1cc(/C=N\Nc2nc3ccccc3o2)cc(OC)c1OC,4.4%,-1.9%,31.9%,-1.7%,7.2%[59 µM],-11.3%
Cn1c(CN2CCCC2)nc2cc(NC(=O)c3cccs3)ccc21,?,-20.4%,20.3%,-5.1%,14.1µM*,-35.6%
SMILES,BAZ2B inh,Sfp inh,HP1b binding inh,L3MBTL1 block,G9a block,JMJD2A Tudor inh
Cc1ccc(N2C(=O)c3ccccc3C2Nc2ccc(S(=O)(=O)N3CCCCC3)cc2)nc1 (centres undefined),0.7%,2.4%,13.9%,/,?,-28.9%
O=C(O)c1ccccc1CSc1ncccc1C(=O)O,-25.7%,44.7µM*,3.2%,-6.2%,20µM*,20µM*
Cc1ccc(CN(CC(=O)NC2CCCC2)C(=O)CSc2nnc(COc3ccccc3)o2)cc1,47.0%,-4.6%,?,4.5%,31.6µM*,-27.1%
CCOC(=O)CNC(=O)CSc1nc2c(C)cccc2cc1CC,0.2%,10.9%,30.7%,17.7%,/,-7.7%
Cc1nn(C(=O)CCCn2cc([N+](=O)[O-])cn2)c(C)c1Cl,6.0%,6.4%,2.2%,/,-31.5%,20µM*
COc1ccc(-c2c(C)c3ccc(O)c(CN4CCCC4)c3oc2=O)cc1,2.1%,/,29.2%[57 µM],/,17.2%[59 µM],9.0%
CC(=C1C(=O)c2ccccc2C1=O)N1CCN(C/C=C/c2ccccc2)CC1,?,56.2µM*,-0.5%,/,?,-22.6%
CCOC(=O)Cn1c(=O)cc(C)c2c(C)nn(-c3cccc(F)c3)c21,29.6%,/,-4.9%,/,51.0%[59 µM],25.7%
Cc1cccnc1CCNC(=O)CC1C(=O)NCCN1CC1CCCCC1 (centres undefined),-24.7%,4.0%,11.7%,-6.8%,39.8µM*,-19.1%
C(=NN1CCCCCC1)c1cccc2ccccc12,/,/,?,/,/,50.1µM*
COc1ccc(C2CC(=O)c3c([nH]c(C(=O)OCc4ccccc4)c3C)C2)cc1 (centres undefined),-12.1%,/,24.2%,/,-16.4%[59 µM],-36.0%
Fc1ccccc1C1c2cccn2CCN1C(=S)Nc1cccc(Br)c1 (centres undefined),?,-15.3%,20.5%,/,?,-1.4%
CCN(CC)c1ccc(C(=O)Nc2ccc3nc(N(CC)CC)cc(C)c3c2)cc1,-1.5%,/,17.5%,/,-34.3%[59 µM],-19.1%
COc1ccc2c(c1)Cc1sc(NC(=O)c3cccs3)nc1-2,3.8%,25.1µM*,23.1%,-21.2%[11.4 µM],-25.9%[59 µM],0.0%
OCCN(CCO)c1nc(N2CCCCC2)c2nc(N(CCO)CCO)nc(N3CCCCC3)c2n1,?,-25.6%,22.4%,-2.9%,22.4µM*,-24.1%
CCNc1ccc(-c2nc(-c3ccco3)no2)cc1[N+](=O)[O-],-5.8%,/,37.9%,/,-36.2%[59 µM],-8.3%
CC1(C)CC(=O)c2c(-c3cccs3)n[nH]c2C1,-3.9%,-2.5%,25.1%,/,-30.5%[59 µM],17.9%
CCCC(=O)Nc1nnc(SCC(=O)N2CCCCC2)s1,3.4%,-10.6%,?,/,17.8µM*,70.8µM*
